PfM18AAP inh: PfM18AAP enzyme inhibition. actives 1.2% (n = 290,000). AID 1822. inhibition, % at 7.35 µM. recombinant PfM18AAP, H-Glu-NHMec fluorogenic cleavage;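 active = inhibition above the campaign mean inhibition over all tested compounds plus 3 SD, cut at about 28% in these data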;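 note: 0% = plate median of test compound wells and 100% = 2 mM ZnCl2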
ALR inh: human ALR oxidase inhibition via reduced H2O2 | purified ALR, DTT oxidation, H2O2 HRP-luminol luminescence | inhibition, % (test concentration not listed) | actives 3.8% (n = 290,000) | AID 485317;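 active = mean replicate inhibition above about 79%, with every replicate also reaching it, limit read from the data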
Target sequence (P55789 whole entry, looked up): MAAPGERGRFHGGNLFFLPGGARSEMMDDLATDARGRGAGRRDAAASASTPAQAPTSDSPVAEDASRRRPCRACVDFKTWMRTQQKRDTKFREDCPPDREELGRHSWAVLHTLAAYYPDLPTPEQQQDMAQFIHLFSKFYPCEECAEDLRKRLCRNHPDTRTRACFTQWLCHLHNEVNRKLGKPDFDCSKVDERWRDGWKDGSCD
HIF act: HIF pathway transcriptional activation | U2OS HRE-luciferase reporter, luminescence; normalized: DMSO 0%, desferrioxamine 100% | activation, % at 7.5 µM (by protocol) | AID 1910 | actives 0.32% (n = 300,000);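 active = mean activation of at least 10% of the iron chelator positive control signal, with at least half of replicates also reaching 10%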
Mot1-301 SUMO: inhibitors of SUMOylation pathway: yeast Mot1-301 growth rescue | actives 1% (n = 320,000) | growth rescue, % at 18.8 µM | AID 2716 | S. cerevisiae Mot1-301 growth rescue, ATP luminescence, 38.5C; percent above DMSO median, 100 means doubled;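 active = every valid replicate shows activation above 250% relative to neutral control wells; inactive = the rest, any valid replicate at or below 250%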;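 note: OY570 slx delta 5 strain wells were the positive control but not used for scaling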
Active calls of the source: *; . = no result given. The list is not random: actives were taken first. Their share in the collection is about 5.3%.

SMILES	PfM18AAP inh	ALR inh	HIF act	Mot1-301 SUMO
C=CCN(CC=C)C(=O)COn1nnc2ccc(S(=O)(=O)N3CCOCC3)cc21	.	1	0	-4
CCOC(=O)Cc1csc(NC(=O)CSc2nc(=O)[nH]c3c2CCCC3)n1	.	96*	0	255
COC(=O)c1ccc(NC(=S)Nc2ccc(O)cc2)cc1	13	99*	2	-1
O=C(C(Cl)Cl)N1c2ccccc2OCC1c1ccccc1 (configuration not stated)	3	-21	0	-4
CN(C)C(=O)CSc1nc2ccccc2n1Cc1ccccc1	16	36	367*	-2
COc1cccc(-n2nnnc2S(C)(=O)=O)c1	-54	99*	-2	27
COc1cc2c(cc1OC)C(=O)N1[C@H]3c4ccccc4OC[C@@H]3[C@H](c3ccccc3)[C@]1(C)C(=O)N2	.	-6	.	183
COc1ccc(/C=N/NC(=O)c2cc[n+]([O-])cc2)cc1	-6	.	0	-3
O=C1CCc2cc(S(=O)(=O)NCc3ccccc3Cl)cc3c2N1CC3	.	1	2	-11
COc1ccc(-c2nc(CS(=O)CC(=O)NCCCN3CC(C)CC(C)C3)c(C)o2)cc1OC (configuration not stated)	-5	98*	0	-1
COc1ccc(CCNC(=O)c2cc(-c3ccc(C)c(C)c3O)n[nH]2)cc1OC	2	-3	0	18
CCCN(CCC)CCNC(=O)CS(=O)Cc1nc(-c2ccc(C)cc2)oc1C (configuration not stated)	2	98*	0	-15
Cc1oc(-c2ccc(Cl)cc2)nc1CS(=O)CC(=O)NCCCN1CCCC(C)C1 (configuration not stated)	-1	99*	3	73
Cc1c(O)ccc(C(=O)CN2CCN(Cc3ccccc3)CC2)c1O	3	3	1	125
Cn1c(-c2ccc(F)cc2)cnc1NCc1cc2c(cc1[N+](=O)[O-])OCO2	10	93*	0	3
N=C1SC(CC(=O)Nc2ccc([N+](=O)[O-])cc2)C(=O)N1c1ccccc1 (configuration not stated)	29*	-11	0	-14
Cc1ccc2nc(C)cc(N/N=C/c3cccc(O)c3)c2c1	4	99*	1	139
Cc1ccc(S(=O)(=O)/N=C2/NC(=O)/C(=C/c3ccccc3)S2)cc1	-4	30	0	14
Cc1cc(C)n(CCC(=O)N/N=C/c2ccc(O)cc2)n1	5	99*	0	-4
CNC(=O)Nc1cccc(C(F)(F)F)c1	-5	-16	0	5
CNc1nc(-c2ccccn2)nnc1-c1ccccc1	1	0	14*	-14
COc1cccc(NC(=O)CSc2ncnc3c2cnn3Cc2ccccc2)c1	5	90*	0	-14
Cc1cn(-c2cc(C(=O)Nc3ccc(C)c(NC(=O)C(=O)c4c[nH]c5ccccc45)c3)cc(C(F)(F)F)c2)cn1	.	1	1	-18
CCOc1ccccc1/C=N/Nc1cc(C)nc2ccc(C)cc12	1	18	-1	-7
Cc1cc(SCC(=O)N/N=C/c2ccc(O)cc2O)c(C)cc1Br	9	43	39*	4
SMILES	PfM18AAP inh	ALR inh	HIF act	Mot1-301 SUMO
Cc1nn2c(-c3ccc(S(=O)(=O)N4CCN(C)CC4)o3)nnc2c2ccccc12	3	0	0	-2
O=C(Nc1cccs1)NC1CCCC1	-1	99*	0	-14
Cc1ccc(C(=O)NC(=S)NNC(=O)c2ccccc2)cc1	-8	98*	-1	-18
O=C(N/N=C/c1ccccc1)C1CCCN1C(=O)c1cc([N+](=O)[O-])cc([N+](=O)[O-])c1 (configuration not stated)	-4	-27	.	-4
O=C(Nc1ccccc1)Nc1cccc(C(F)(F)F)c1	6	-1	2	6
Cn1c(=O)oc2cc(S(=O)(=O)Nc3ccc(O)cc3)ccc21	-4	99*	-11	12
CNC(=S)N/N=C/c1c2ccccc2c(Cl)c2ccccc12	9	-9	0	0
Cc1c(CC=C(Cl)Cl)c(=O)[nH]c2c(C)cccc12	3	-8	0	-19
CCCCc1ccc(C2C(C#N)=C(N)SC(N)=C2C#N)s1	5	98*	.	-5
CCOC(=O)c1c(N)sc(C(=O)OC)c1C	3	.	0	-19
O=C(COc1ccc(Br)cc1Cl)c1ccc[nH]1	-5	-48	4	13
CCOC(=O)Cn1c(=S)[nH]c2c(oc3ccc(Cl)cc32)c1=O	4	96*	0	.
Cc1ncc(CO)c(CNc2ccc(Oc3ccccc3)cc2)c1O	3	98*	-1	-3

Screening data as filed in PubChem BioAssay.
